Molecules are shown by their SMILES. This is part of a sample that, as a whole, favours compounds with a hit. Of some 83,000 tested, about 20% had one in any assay.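 The endpoint reported here, percent growth, reads 100 for growth as untreated, 0 for no net growth and -100 for all cells dead.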 A number with no mark means an inactive call. The source made the active and inactive calls. The calls were made as follows: active = growth percent below 10; inactive = the rest.

From PubChem BioAssay (NCI) come the findings set out here.

Assay in all cases: NCI-60 one-dose screen, 48 h (100 = growth as untreated, 0 = no growth, -100 = all killed)
Conditions in all cases: 10 µM

For assay [1], the system named is HCT-15 colon.
In assay [2] the test system is HT29 colon.
Assay [3] has as its system SNB-75 CNS.
Assay [4] relates to SNB-19 CNS.
Assay [5] relates to U251 CNS.
Assay [6] relates to PC-3 prostate.
In assay [7] the test system is SK-MEL-5 melanoma.
In assay [8] the test system is UACC-62 melanoma.
The subject of assay [9] is LOX IMVI melanoma.
For assay [10], the system named is SK-MEL-28 melanoma.
The subject of assay [11] is SK-MEL-2 melanoma.
Assay [12] deals with EKVX NSCLC.
Assay [13] has as its system SN12C renal.
Assay [14] deals with UO-31 renal.
Assay [15] deals with TK-10 renal.
Assay [16] deals with ACHN renal.
In assay [17] the test system is CAKI-1 renal.
Assay [18] relates to A498 renal.
In assay [19] the test system is CCRF-CEM leukemia.
Assay [20] deals with MOLT-4 leukemia.

For the compound `COc1ccc(C2NC(=S)NC(C)=C2C(=O)OC(C)C)cc1OC` (stereo not given), the growth in assay [1] was 105%; in [2], 115%; in assay [3], 94.9%; in assay [4] it was 98.9%; in [5], 102%; in assay [6], 96%. Besides, the growth in [7] was 98.9%; in [8], 90.5%; in assay [9] it was 99.3%; in assay [10] it was 109%; in [11] it was 114%; in [12], 97.9%. Besides, the growth was 101% in [13]; 83.5% in [14]; 106% in assay [15]; 107% in assay [16]; 97.4% in assay [17]; 114% in assay [18]. Moreover, the values for the growth in assay [19] and in [20] were 95.9% and 102%, respectively.

Turning to `OCCNc1oc(-c2ccccc2)nc1[P+](c1ccccc1)(c1ccccc1)c1ccccc1`, the growth in [1] is 77.8%; in [2], 10.4%; in assay [3], -1.51% (active); in [4], 4.29% (active); in assay [5], 14.7%; in [6], 10.6%. For the same compound, the growth in assay [7] is -100% (active); in assay [8], -66.4% (active); in [9] it was 2.03% (active); in [10] it was 3.6% (active); in assay [11] it was -31.8% (active); in [12], 23.8%. For the same compound, the growth in assay [13] was 2.4% (active); in assay [14] it was 71.8%; in [15] it was 32.4%; in assay [16], 84.4%; in assay [17], 75.1%; in assay [18], 74.6%. Further, the growth was 9.78% (active) in assay [19] and 10.2% in [20].

In the case of `COc1ccc(C(=O)CSc2nnc(-c3c[nH]c4ccccc34)n2-c2ccccc2)cc1`, the growth is 73.3% in [1]; 83.1% in assay [2]; 15% in assay [3]; 29.8% in assay [4]; 34.4% in [5]; 50.3% in assay [6]. Also, the growth was 81.3% in assay [7]; 25.8% in assay [8]; 43.5% in assay [9]; 49.7% in assay [10]; 72% in assay [11]; 29.3% in [12]. Further, the growth in [13] is 44.4%; in [14], 32.6%; in assay [15], 63.9%; in assay [16], 22.8%; in assay [17], 61.5%; in assay [18] it was 111%. In addition, the growth in assay [19] was 82.5%; in assay [20] it was 82.1%.

With `O=C1NC(=NC23CC4CC(CC(C4)C2)C3)N/C1=C\c1ccc2ncsc2c1`, the growth in assay [1] was -3.34% (active); in assay [2], 13.6%; in assay [3], -44.1% (active); in assay [4], 6.09% (active); in assay [5] it was 10.2%; in [6], 11.4%. Besides, the growth in assay [7] is 2.01% (active); in assay [8] it was 7.15% (active); in assay [9] it was 2.05% (active); in [10] it was 0.351% (active); in assay [11], -23.3% (active); in [12], -0.13% (active). The growth is 8.93% (active) in assay [13]; 2.14% (active) in assay [14]; 17.8% in assay [15]; 3.03% (active) in [16]; 5.17% (active) in assay [17]; -11.3% (active) in assay [18]. Further, the values for the growth in assay [19] and in assay [20] were 9.69% (active) and -5.73% (active), respectively.

With `O=C(c1ccc(Cl)cc1)C1[C@H](c2ccc(Br)cc2)[C@@H](c2ccccc2)NC12C(=O)Nc1ccc(Cl)cc12` (stereo not given in full), the growth in assay [1] was -87.6% (active); in assay [2] it was -49.4% (active); in assay [3], -4.86% (active); in assay [4], -8.73% (active); in assay [5] it was -80.8% (active); in [6], -30.5% (active). Further, the growth is -68.5% (active) in [7]; -87.2% (active) in [8]; -100% (active) in [9]; -86.9% (active) in assay [10]; -77.7% (active) in assay [11]; -47.8% (active) in assay [12]. Besides, the growth in assay [13] is -92.5% (active); in assay [14], -29.2% (active); in [15], -17.4% (active); in [16], -17.2% (active); in assay [17], -92.7% (active); in assay [18] it was -16.9% (active). The figures for the growth in [19] and in assay [20] were -17% (active) and -28.8% (active), respectively.

For the compound `Cc1cccc(-c2nc(Nc3ccccc3C(=O)O)c3ccccc3n2)c1`, the growth in assay [1] was 14.3%; in [2], 39.7%; in [3], 55.3%; in [4], 21.2%; in [5], 26.6%; in assay [6], 29.5%. Moreover, the growth is 6.01% (active) in assay [7]; 28% in assay [8]; 36.4% in [9]; 50% in [10]; 66% in [11]; 21% in assay [12]. For the same compound, the growth is 40.7% in [13]; 31% in assay [14]; 85.8% in assay [15]; 36.4% in [16]; 52.4% in [17]; 47.6% in assay [18]. The growth is 17.8% in [19] and 34.3% in assay [20].
